In PubChem BioAssay AID1159580 (chemical genetic matrix, 2015):
Screen size: about 5,500 compounds; about 2,000 (36%) were called active. Roughly 18% stayed inconclusive and do not appear here. No stated cut-off is given here; in the data, active means normalized growth mostly below about 0.91 (no sharp cut-off); inconclusive means no clear call, values can overlap the other calls; inactive means mostly above about 0.92. This is one part of the list.

Test: chemical genetic growth profiling, strain panel (AID 1159580);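 further: tested at 20 µM; growth read once vehicle control cultures reached saturation at 30 °C; 1 = growth at the plate median or of vehicle wells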
Details: S. cerevisiae deletion strains, growth OD

Measured: normalized growth

CCCc1nc(C)c2c(=O)[nH]c(-c3cc(S(=O)(=O)N4CCN(CC)CC4)ccc3OCC)nn12
inactive: locus YAL021C, strain ccr4, stronger effect = lower value 0.961 | locus YAL026C, strain drs2, stronger effect = lower value 0.944 | locus YAL030W, strain snc1, stronger effect = lower value 0.947 | locus YBL061C, strain skt5, stronger effect = lower value 0.979 | locus YBR009C, strain hhf1, stronger effect = lower value 0.975 | locus YBR023C, strain chs3, stronger effect = lower value 0.974 | locus YBR171W, strain sec66, stronger effect = lower value 0.967 | locus YBR231C, strain swc5, stronger effect = lower value 0.97 | locus YBR279W, strain paf1, stronger effect = lower value 0.981 | locus YCL011C, strain gbp2, stronger effect = lower value 0.974 | locus YCL016C, strain dcc1, stronger effect = lower value 0.974 | locus YCL061C, strain MRC1, stronger effect = lower value 0.952 | locus YCL069W, strain vba3, stronger effect = lower value 0.988 | locus YCR088W, strain abp1, stronger effect = lower value 0.98 | locus YDL005C, strain med2, stronger effect = lower value 0.98 | locus YDL040C, strain nat1, stronger effect = lower value 0.985 | locus YDR001C, strain nth1, stronger effect = lower value 0.964 | locus YDR069C, strain doa4, stronger effect = lower value 0.951 | locus YDR137W, strain rgp1, stronger effect = lower value 0.915 | locus YDR159W, strain sac3, stronger effect = lower value 0.93 | locus YDR195W, strain ref2 0.938 | locus YDR297W, strain sur2, stronger effect = lower value 0.984 | locus YDR334W, strain swr1, stronger effect = lower value 0.913 | locus YDR335W, strain msn5, stronger effect = lower value 0.97 | locus YDR392W, strain spt3, stronger effect = lower value 0.964 | locus YEL003W, strain gim4, stronger effect = lower value 0.969 | locus YEL037C, strain rad23, stronger effect = lower value 0.985 | locus YEL061C, strain CIN8 (second series), stronger effect = lower value 0.973 | locus YER015W, strain faa2, stronger effect = lower value 0.983 | locus YER016W, strain bim1, stronger effect = lower value 0.973 | locus YER111C, strain swi4, stronger effect = lower value 0.972 | locus YER155C, strain BEM2 (second series), stronger effect = lower value 0.945 | locus YFR010W, strain ubp6, stronger effect = lower value 0.943 | locus YGL167C, strain pmr1, stronger effect = lower value 0.957 | locus YGL173C, strain kem1, stronger effect = lower value 0.949 | locus YGL227W, strain vid30, stronger effect = lower value 0.965 | locus YGL240W, strain doc1, stronger effect = lower value 0.921 | locus YGL253W, strain hxk2, stronger effect = lower value 0.971 | locus YHR013C, strain ard1, stronger effect = lower value 0.931 | locus YHR027C, strain rpn1, stronger effect = lower value 0.942 | locus YHR030C, strain SLT2, stronger effect = lower value 1.08 | locus YHR079C, strain IRE1, stronger effect = lower value 1.07 | locus YHR142W, strain chs7, stronger effect = lower value 0.971 | locus YJL092W, strain hpr5, stronger effect = lower value 0.96 | locus YJL095W, strain BCK1 (second series), stronger effect = lower value 0.974 | locus YJL095W, strain BCK1, stronger effect = lower value 1.01 | locus YJL115W, strain asf1, stronger effect = lower value 0.943 | locus YJL129C, strain trk1, stronger effect = lower value 0.969 | locus YJL154C, strain vps35, stronger effect = lower value 0.97 | locus YJL164C, strain tpk1, stronger effect = lower value 0.948 | locus YJL166W, strain qcr8, stronger effect = lower value 0.969 | locus YJL187C, strain SWE1, stronger effect = lower value 0.972 | locus YJR066W, strain TOR1, stronger effect = lower value 0.979 | locus YKL160W, strain elf1, stronger effect = lower value 0.987 | locus YKR026C, strain gcn3, stronger effect = lower value 0.973 | locus YKR091W, strain srl3, stronger effect = lower value 0.977 | locus YLL001W, strain dnm1, stronger effect = lower value 0.973 | locus YLL026W, stronger effect = lower value 0.947 | locus YLL041C, strain sdh2, stronger effect = lower value 0.96 | locus YLR027C, strain aat2, stronger effect = lower value 0.953 | locus YLR113W, strain HOG1, stronger effect = lower value 0.997 | locus YLR221C, strain rsa3, stronger effect = lower value 0.978 | locus YLR258W, strain gsy2, stronger effect = lower value 0.983 | locus YLR262C, strain YPT6 (second series), stronger effect = lower value 0.979 | locus YLR320W, strain mms22, stronger effect = lower value 0.964 | locus YLR342W, strain FKS1, stronger effect = lower value 0.98 | locus YLR357W, strain rsc2, stronger effect = lower value 0.937 | locus YLR370C, strain arc18, stronger effect = lower value 0.966 | locus YLR384C, strain iki3, stronger effect = lower value 0.95 | locus YML120C, strain ndi1, stronger effect = lower value 0.981 | locus YMR058W, strain fet3, stronger effect = lower value 0.954 | locus YMR125W, strain sto1, stronger effect = lower value 0.969 | locus YMR129W, stronger effect = lower value 0.981 | locus YMR205C, strain PFK2, stronger effect = lower value 0.944 | locus YMR231W, strain pep5, stronger effect = lower value 0.978 | locus YNL071W, strain lat1, stronger effect = lower value 0.988 | locus YNL183C, strain NPR1, stronger effect = lower value 0.967 | locus YNL209W, strain ssb2, stronger effect = lower value 0.978 | locus YNL248C, strain rpa49, stronger effect = lower value 0.966 | locus YNL322C, strain KRE1 (second series), stronger effect = lower value 0.956 | locus YNR049C, strain mso1, stronger effect = lower value 0.967 | locus YOR001W, strain rrp6, stronger effect = lower value 0.956 | locus YOR070C, strain gyp1, stronger effect = lower value 0.983 | locus YOR080W, strain dia2, stronger effect = lower value 0.967 | locus YOR083W, strain WHI5, stronger effect = lower value 0.946 | locus YOR106W, strain vam3, stronger effect = lower value 0.955 | locus YOR231W, strain MKK1, stronger effect = lower value 1.05 | locus YOR265W, strain rbl2, stronger effect = lower value 0.98 | locus YOR270C, strain vph1, stronger effect = lower value 0.992 | locus YOR290C, strain snf2, stronger effect = lower value 0.938 | locus YPL051W, strain arl3, stronger effect = lower value 0.975 | locus YPL078C, strain atp4, stronger effect = lower value 0.97 | locus YPL106C, strain sse1, stronger effect = lower value 0.868 | locus YPL240C, strain hsp82, stronger effect = lower value 0.973 | locus YPL256C, strain CLN2, stronger effect = lower value 1.09
